Assay outcomes as filed in PubChem BioAssay.
Compounds with a hit are over-represented: about 21% of the library has one in this group of screens.
HCMV inh = qHTS Assay for inhibitors of the human cytomegalovirus (HCMV). HFF cells, HCMV-luciferase reporter, 72 h; hits give low values. activity change, negative = inhibition, % at 57.5 µM. hit rate 4.5% among 410,000; in the data active = activity change below about -60%; inconclusive = no clear call, values can overlap the other calls; inactive = above about -39%; note: % is set by controls: 0 for no effect and ±100 for the full control effect
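Two-dose cell screen: HFF monolayers treated with compounds and infected with luciferase-expressing HCMV at 1 PFU/cell, 72 h at 37C, then lysed for luciferase measurement.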
Pf growth 96h = Primary qHTS for delayed death inhibitors of the malarial parasite plastid, 96 hour incubation; P. falciparum luciferase reporter growth, 96 h; Potency, µM (top dose mostly 28.7 µM), for the others: at the top dose activity change, negative = inhibition, usual class: inhibitors; hit rate 6.9% among 320,000; note: potency is the fitted concentration of half-maximal effect; % is set by controls: 0 for no effect and ±100 for the full control effect
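Infected RBCs, 2% Hct / 0.05% parasitemia final; luciferase-reporter P. falciparum; cpd 96 h, 37 C, 5% CO2; luciferase detection reagent; luminescence.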
Cycloheximide cs = Cycloheximide Counterscreen for Small Molecule Inhibitors of Shiga Toxin. cell reporter, cycloheximide protein synthesis inhibition counterscreen. max response, %. hit rate 12% among 300,000. AID 2314, 2010; in the data active = max response mostly above about 13%, no sharp cut-off; inactive = mostly below about 14%; note: read at 38.3 µM for the half of the compounds with a filed dose; 0% is about no effect
Pf growth 48h = Primary qHTS for delayed death inhibitors of the malarial parasite plastid, 48 hour incubation; P. falciparum luciferase growth in erythrocytes, 48 h; Potency, µM (top dose mostly 28.7 µM), inactives show top-dose activity change, negative = inhibition, usual class: inhibitors; hit rate 5.9% among 310,000; AID 504832, 2011; note: potency is the fitted concentration of half-maximal effect; % is set by controls: 0 for no effect and ±100 for the full control effect
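Luciferase-expressing parasites in RBCs, 2% Hct / 0.1% parasitemia final; RPMI 1640 + 0.5% Albumax; 37 C, 5% CO2, one generation; luminescence read-out, lower signal = inhibition.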
Shiga inhibitor = A qHTS for Small Molecule Inhibitors of Shiga Toxin; Vero cells, Shiga toxin protein synthesis inhibition reporter; inhibition, % at 38.7 µM; hit rate 9.2% among 290,000; AID 2315, 2010; in the data active = inhibition mostly above about 28%, no sharp cut-off; inactive = mostly below about 43%; note: 0% is about no effect
HCV inh = qHTS Assay for Inhibitors of Hepatitis C Virus (HCV) | Huh7.5.1 HCVcc-Cre infection, luciferase reporter, 44 h | Potency, µM (top dose mostly 41.8 µM), for the others: at the top dose activity change, negative = inhibition, most hits filed as inhibitors | hit rate 3.4% among 340,000; note: potency is the fitted concentration of half-maximal effect; % is set by controls: 0 for no effect and ±100 for the full control effect
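HCVcc-Cre virus at an moi near 0.5 was added right after compound to cells cultured 4 h from seeding (1,000 cells/well). Luciferase activity was determined 44 h later, 15 min after substrate addition at RT.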
Active calls of the source: *; [ ] = another dose, or the depositor's remark. Unless noted, calls come from the whole dose curve; as a rule, active = well fitted inhibition curve with a large enough effect; inconclusive = small, poorly fitted or top-dose-only effect, or another doubt; inactive = no such curve, though single readings can be large or run the other way.

For O=C(Nc1cccc(C(F)(F)F)c1)Nc1ccc(N2CCCC2)c(S(=O)(=O)Nc2ccccc2Cl)c1 the results were HCMV inh -100*, Pf growth 96h inconclusive, Cycloheximide cs 1, Pf growth 48h inconclusive, Shiga inhibitor 9 and HCV inh 2.2µM*.
Screening O=C(COc1ccc(C(=O)c2ccccc2)cc1)NCc1ccc(F)cc1 returned HCMV inh -76*, Pf growth 96h 287%, Cycloheximide cs 4, Pf growth 48h 8%, Shiga inhibitor 7 and HCV inh -8%.
For COCC(C)n1c(C)cc(C(=O)COC(=O)c2ccc3ncsc3c2)c1C (centres undefined) the results were HCMV inh -37, Pf growth 96h -18%, Cycloheximide cs 24*, Pf growth 48h -3%, Shiga inhibitor 68* and HCV inh -16%.
For O=C(CCl)Nc1ccc(N2CCCCCC2)cc1 the results were HCMV inh -36, Pf growth 96h inconclusive, Cycloheximide cs 20*, Pf growth 48h inconclusive, Shiga inhibitor 58 and HCV inh inconclusive.
For CCOC(=O)c1ccccc1NC(=O)Cn1cc(C(=O)c2cccc(OC)c2)c(=O)c2ccc(C)nc21 the results were HCMV inh 8.
For CCOC(=O)C(=O)c1c(-c2ccccc2)nc2ccccn12 the results were HCMV inh inconclusive, Pf growth 96h 43%, Cycloheximide cs 0, Pf growth 48h 11%, Shiga inhibitor -11 and HCV inh inconclusive.
Cc1nnc(NC(=O)c2ccc3ccccc3n2)s1 was read as HCMV inh 111, Pf growth 96h 108%, Cycloheximide cs 38*, Pf growth 48h 220%, Shiga inhibitor 110* and HCV inh -1%.
For CS(=O)(=O)c1cccc(C(=O)NC(c2ccccc2)c2ccccc2)c1 the results were HCMV inh 18, Pf growth 96h 2%[5.75 µM], Cycloheximide cs 3, Pf growth 48h 6%, Shiga inhibitor -17 and HCV inh 3%.
For Cc1c2c(=O)n(-c3nc4ccccc4s3)nc-2cc(O)n1Cc1ccccc1 the results were Pf growth 96h 2.9µM*, Cycloheximide cs 11, Pf growth 48h 2.9µM*, Shiga inhibitor 22 and HCV inh 4%.
For COc1cccc(OCCCOc2ccc([N+](=O)[O-])cc2Cl)c1 the results were HCMV inh 1, Pf growth 96h 13%, Cycloheximide cs 16, Pf growth 48h -6%, Shiga inhibitor 2 and HCV inh -2%.
`O=C(COC(=O)c1ccccc1Br)NCCc1ccc(F)cc1` gave HCMV inh -8, Pf growth 96h 17%, Cycloheximide cs 31*, Pf growth 48h 15%, Shiga inhibitor -9 and HCV inh 3%.
For CCN(CC)C(=O)COc1ccc2c(c1)C(=O)CC(C)(C)O2 the results were HCMV inh 3, Pf growth 96h 9.3µM*, Cycloheximide cs 14, Pf growth 48h -13%, Shiga inhibitor 39 and HCV inh 28%.
`Cc1ccc2nc(-c3ccc(NC(=O)C(F)(F)F)cc3)sc2c1` gave HCMV inh -26.
O=C(CNC(=O)C12CC3CC(CC(C3)C1)C2)OCc1cc(=O)n2cc(Br)ccc2n1 was read as HCMV inh 14, Pf growth 96h 12%, Cycloheximide cs -2, Pf growth 48h 0%, Shiga inhibitor 3 and HCV inh 5%.
`O=C(NCCCN1CCOCC1)Nc1ccc(Cc2ccc(NC(=O)NCCCN3CCOCC3)cc2)cc1` gave HCMV inh -17, Pf growth 96h 1.7µM*, Cycloheximide cs -5, Pf growth 48h 2.6µM*, Shiga inhibitor -13 and HCV inh 1%.
For CCN(C)C1CN(Cc2cn(Cc3ccc(C)cc3)nn2)S(=O)(=O)C1 (centres undefined) the results were HCMV inh 33.
For COc1cc2c(cc1NC(=O)CSc1ccc(Cl)cc1)oc1ccccc12 the results were HCMV inh -27, Pf growth 96h -18%, Cycloheximide cs 7, Pf growth 48h 16%, Shiga inhibitor -12 and HCV inh 10µM*.
Screening OC1(Cc2cc(-c3ccccc3)no2)CCN(CCCc2ccccc2)CC1 returned HCMV inh 89, Pf growth 96h 3.3µM*, Cycloheximide cs 3, Pf growth 48h 6.6µM*, Shiga inhibitor 6 and HCV inh -29%.
CC1CCN(S(=O)(=O)N2CCCC(C(=O)NCc3ccc(F)cc3)C2)CC1 (centres undefined) was read as HCMV inh -23, Pf growth 96h 16%, Cycloheximide cs -1, Pf growth 48h -6%, Shiga inhibitor -10 and HCV inh 6%.
Cc1cc2nc(CO)[nH]c2cc1C was read as HCMV inh -26, Pf growth 96h 80%, Cycloheximide cs 0, Pf growth 48h 19%, Shiga inhibitor 21 and HCV inh 1%.
Screening CC(=O)NC(C)CCc1ccccc1 (centres undefined) returned HCMV inh 19, Pf growth 96h 22%, Cycloheximide cs 2, Pf growth 48h 53%, Shiga inhibitor 10 and HCV inh 19%.
Clc1ccc(N2CCN(/N=C/c3cccnc3)CC2)cc1 was read as Pf growth 96h 13%, Cycloheximide cs -3, Pf growth 48h inconclusive, Shiga inhibitor -9 and HCV inh -20%.
Cc1ccc(CNc2ccc(N3CCOCC3)cc2)cc1 was read as HCMV inh -11, Pf growth 96h 0%, Cycloheximide cs 21*, Pf growth 48h -1%, Shiga inhibitor 52* and HCV inh inconclusive.
`COc1ccc(NC(=O)c2ccc(NCC3CCCO3)c([N+](=O)[O-])c2)cc1` (centres undefined) gave HCMV inh -27, Pf growth 96h 11%, Cycloheximide cs 17, Pf growth 48h -8%, Shiga inhibitor 23 and HCV inh inconclusive.
`COC(=O)c1cc(C(=O)Nc2cc(C)on2)cc([N+](=O)[O-])c1` gave HCMV inh -4, Pf growth 96h -2%, Cycloheximide cs -2, Pf growth 48h 18% and HCV inh 1%.
For CCOc1cc(C(=O)Nc2nnc(CC)s2)ccc1OCC(=O)N1CCOCC1 the results were HCMV inh 105, Pf growth 96h inconclusive, Cycloheximide cs -5, Pf growth 48h 0.26µM*, Shiga inhibitor 6 and HCV inh -12%.
O=C(Nc1ccnn1C1CCN(C(=O)c2ccccc2C(F)(F)F)CC1)C1CC1 was read as HCMV inh -78*, Pf growth 96h 2%, Cycloheximide cs 27*, Pf growth 48h -15%, Shiga inhibitor 40 and HCV inh 5%.
